Reference: the supplement of paper PMC10849652
Targets with a hit are over-represented here; the source holds about 7,900 in all. About 0.6% of all pairs of compound and target were hits.

Compound: C#Cc1cccc(Nc2ncnc3cc(OCCOC)c(OCCOC)cc23)c1 [erlotinib]
Test: log2 fold change, soluble protein after heating vs DMSO (PISA); higher = thermal stabilisation; K562 cells, 10 uM, 30 min; active = over 0.2 and 3.5 SD of the protein, either way, in both replicates (recomputed)
Procedure, shortened: (§1)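 K562 cells at 2×10^6 cells/mL were exposed to 10 μM compound for 30 min, then aliquots were heated for 3 min across 48°C-58°C, pooled, and extracted in PBS containing 0.5% NP-40 at 4°C. The supernatant after 21,000xg for 90 min was taken as soluble protein and measured by TMTpro 16plex LC-MS/MS with channel sums equalised. Thermal stability is reported relative to control samples, with values from duplicates. Fold changes are given on a log2 scale.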

Sequence of UniProt Q13586 (Q13586 whole entry, looked up): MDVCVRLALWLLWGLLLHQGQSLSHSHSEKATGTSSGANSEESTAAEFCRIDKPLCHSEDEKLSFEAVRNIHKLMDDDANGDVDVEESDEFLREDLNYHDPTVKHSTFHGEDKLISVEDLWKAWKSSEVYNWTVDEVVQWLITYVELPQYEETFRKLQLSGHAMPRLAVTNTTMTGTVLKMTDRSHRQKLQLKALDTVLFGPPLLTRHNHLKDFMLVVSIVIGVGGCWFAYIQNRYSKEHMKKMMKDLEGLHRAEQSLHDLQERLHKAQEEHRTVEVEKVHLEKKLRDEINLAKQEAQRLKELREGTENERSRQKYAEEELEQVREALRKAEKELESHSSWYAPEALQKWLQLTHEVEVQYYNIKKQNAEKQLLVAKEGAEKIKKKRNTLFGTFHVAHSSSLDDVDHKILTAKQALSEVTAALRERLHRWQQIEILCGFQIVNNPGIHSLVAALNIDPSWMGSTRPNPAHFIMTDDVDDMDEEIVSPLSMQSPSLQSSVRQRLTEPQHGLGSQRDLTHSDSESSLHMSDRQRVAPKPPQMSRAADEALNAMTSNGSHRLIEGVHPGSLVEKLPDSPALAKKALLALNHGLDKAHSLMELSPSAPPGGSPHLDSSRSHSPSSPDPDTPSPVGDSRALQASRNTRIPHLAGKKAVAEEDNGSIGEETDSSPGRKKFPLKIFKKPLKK
Sequence of UniProt P78382 (P78382 whole entry, looked up): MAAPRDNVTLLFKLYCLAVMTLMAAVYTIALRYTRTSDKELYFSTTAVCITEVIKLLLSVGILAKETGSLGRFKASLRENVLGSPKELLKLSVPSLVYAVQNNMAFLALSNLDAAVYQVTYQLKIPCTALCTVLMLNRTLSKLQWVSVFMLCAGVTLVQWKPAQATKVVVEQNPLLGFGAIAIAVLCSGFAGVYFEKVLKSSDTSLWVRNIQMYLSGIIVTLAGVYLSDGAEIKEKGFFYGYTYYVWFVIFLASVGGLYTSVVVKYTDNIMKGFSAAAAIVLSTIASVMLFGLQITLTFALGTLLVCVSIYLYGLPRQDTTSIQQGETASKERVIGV
Sequence of UniProt O15198 (O15198 whole entry, looked up): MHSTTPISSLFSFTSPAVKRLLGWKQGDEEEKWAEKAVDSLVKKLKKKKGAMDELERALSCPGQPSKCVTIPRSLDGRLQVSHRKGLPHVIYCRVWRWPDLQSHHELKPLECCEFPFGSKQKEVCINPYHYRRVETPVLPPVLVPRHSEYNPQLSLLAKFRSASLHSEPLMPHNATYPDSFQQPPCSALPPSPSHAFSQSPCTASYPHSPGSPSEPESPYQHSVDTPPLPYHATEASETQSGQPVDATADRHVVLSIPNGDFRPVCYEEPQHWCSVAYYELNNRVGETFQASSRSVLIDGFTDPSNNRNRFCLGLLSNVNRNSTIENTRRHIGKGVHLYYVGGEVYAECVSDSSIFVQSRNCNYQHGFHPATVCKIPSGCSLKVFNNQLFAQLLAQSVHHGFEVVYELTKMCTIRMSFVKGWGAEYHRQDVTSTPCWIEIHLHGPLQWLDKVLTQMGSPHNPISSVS
Sequence of UniProt Q9H2G2 (Q9H2G2 whole entry, looked up): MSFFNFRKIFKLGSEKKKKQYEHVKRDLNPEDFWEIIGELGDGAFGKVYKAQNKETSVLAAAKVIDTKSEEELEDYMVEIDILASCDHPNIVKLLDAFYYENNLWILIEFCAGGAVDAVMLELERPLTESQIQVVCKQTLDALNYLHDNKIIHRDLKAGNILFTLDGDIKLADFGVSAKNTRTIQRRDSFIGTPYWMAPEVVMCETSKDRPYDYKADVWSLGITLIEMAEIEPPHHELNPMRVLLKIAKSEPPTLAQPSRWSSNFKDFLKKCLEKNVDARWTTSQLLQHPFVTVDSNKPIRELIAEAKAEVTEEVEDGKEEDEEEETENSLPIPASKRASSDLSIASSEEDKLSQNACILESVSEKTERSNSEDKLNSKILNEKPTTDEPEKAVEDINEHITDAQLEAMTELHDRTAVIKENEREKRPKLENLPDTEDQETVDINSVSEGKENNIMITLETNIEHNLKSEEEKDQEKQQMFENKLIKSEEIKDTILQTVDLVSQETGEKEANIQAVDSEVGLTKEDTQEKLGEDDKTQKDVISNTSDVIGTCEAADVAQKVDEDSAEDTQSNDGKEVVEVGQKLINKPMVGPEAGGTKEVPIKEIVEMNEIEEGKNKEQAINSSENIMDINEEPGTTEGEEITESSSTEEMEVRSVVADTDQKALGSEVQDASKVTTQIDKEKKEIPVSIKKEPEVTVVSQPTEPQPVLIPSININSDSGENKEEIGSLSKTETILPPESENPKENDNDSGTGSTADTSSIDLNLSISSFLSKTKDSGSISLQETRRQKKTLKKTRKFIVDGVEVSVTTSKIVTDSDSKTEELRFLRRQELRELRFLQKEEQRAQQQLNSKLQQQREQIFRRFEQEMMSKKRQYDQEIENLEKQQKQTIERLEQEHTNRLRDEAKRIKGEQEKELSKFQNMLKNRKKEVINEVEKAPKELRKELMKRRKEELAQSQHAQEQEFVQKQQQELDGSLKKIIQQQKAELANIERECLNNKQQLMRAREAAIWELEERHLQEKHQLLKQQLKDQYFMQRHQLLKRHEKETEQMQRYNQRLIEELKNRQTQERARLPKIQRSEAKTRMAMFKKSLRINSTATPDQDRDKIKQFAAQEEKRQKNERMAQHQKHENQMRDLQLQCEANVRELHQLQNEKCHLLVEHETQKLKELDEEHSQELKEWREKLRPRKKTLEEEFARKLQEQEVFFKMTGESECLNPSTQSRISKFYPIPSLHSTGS
Sequence of UniProt P15907 (P15907 whole entry, looked up): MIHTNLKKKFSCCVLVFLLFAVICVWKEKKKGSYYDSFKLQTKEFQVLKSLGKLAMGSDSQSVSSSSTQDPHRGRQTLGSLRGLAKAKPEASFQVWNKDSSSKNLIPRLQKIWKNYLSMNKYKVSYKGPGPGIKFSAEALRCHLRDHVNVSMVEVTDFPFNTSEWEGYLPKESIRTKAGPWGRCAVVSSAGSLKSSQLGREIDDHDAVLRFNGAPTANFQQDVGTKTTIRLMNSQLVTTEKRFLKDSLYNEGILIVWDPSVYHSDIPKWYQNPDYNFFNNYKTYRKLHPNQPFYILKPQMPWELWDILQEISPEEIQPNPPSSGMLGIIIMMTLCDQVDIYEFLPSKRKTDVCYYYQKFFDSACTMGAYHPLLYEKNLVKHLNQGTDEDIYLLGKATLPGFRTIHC
Sequence of UniProt Q9UDY2 (Q9UDY2 whole entry, looked up): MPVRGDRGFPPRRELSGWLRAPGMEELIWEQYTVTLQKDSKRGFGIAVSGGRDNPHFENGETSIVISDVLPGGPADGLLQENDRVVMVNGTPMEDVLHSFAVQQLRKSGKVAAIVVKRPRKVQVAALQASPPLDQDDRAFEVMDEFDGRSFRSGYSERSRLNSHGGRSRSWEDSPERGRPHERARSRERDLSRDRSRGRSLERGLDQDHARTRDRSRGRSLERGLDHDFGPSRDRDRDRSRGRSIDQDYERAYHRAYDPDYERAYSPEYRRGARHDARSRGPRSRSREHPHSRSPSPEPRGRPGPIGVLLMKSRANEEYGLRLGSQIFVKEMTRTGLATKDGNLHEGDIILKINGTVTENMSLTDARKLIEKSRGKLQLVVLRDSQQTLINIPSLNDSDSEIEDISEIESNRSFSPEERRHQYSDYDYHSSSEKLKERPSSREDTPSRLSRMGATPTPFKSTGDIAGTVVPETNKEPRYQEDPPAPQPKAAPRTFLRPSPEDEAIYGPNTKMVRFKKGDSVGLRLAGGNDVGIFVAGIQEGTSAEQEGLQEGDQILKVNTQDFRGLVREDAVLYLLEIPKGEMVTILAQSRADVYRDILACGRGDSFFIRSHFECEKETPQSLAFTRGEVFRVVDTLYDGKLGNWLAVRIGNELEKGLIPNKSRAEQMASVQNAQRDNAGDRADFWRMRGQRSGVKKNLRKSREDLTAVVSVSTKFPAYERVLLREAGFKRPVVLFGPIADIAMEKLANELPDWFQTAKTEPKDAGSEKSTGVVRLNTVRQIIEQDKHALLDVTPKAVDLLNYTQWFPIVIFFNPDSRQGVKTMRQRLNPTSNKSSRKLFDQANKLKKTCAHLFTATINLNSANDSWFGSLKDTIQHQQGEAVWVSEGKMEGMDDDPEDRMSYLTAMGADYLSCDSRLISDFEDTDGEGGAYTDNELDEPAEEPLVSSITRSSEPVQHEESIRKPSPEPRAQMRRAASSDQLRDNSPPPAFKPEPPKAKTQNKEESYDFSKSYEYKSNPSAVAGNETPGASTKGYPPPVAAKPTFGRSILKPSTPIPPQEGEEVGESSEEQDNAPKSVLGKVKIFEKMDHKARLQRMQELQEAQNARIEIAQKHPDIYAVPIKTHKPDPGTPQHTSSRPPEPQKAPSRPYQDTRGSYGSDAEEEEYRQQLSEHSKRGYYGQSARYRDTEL
Sequence of UniProt Q6XR72 (Q6XR72 whole entry, looked up): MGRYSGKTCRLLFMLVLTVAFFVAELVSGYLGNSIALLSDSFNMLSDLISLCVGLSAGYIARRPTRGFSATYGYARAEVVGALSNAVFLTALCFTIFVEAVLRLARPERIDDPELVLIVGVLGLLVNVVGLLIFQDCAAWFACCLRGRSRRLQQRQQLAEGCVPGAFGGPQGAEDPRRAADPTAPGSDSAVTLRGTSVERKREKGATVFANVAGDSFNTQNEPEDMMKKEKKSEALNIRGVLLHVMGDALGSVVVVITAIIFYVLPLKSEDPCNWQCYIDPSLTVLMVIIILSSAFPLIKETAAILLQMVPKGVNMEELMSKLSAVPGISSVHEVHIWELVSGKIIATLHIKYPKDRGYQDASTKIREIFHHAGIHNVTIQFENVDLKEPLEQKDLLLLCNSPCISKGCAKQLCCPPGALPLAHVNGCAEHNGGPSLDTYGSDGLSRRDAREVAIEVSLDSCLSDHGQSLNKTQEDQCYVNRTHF
Sequence of UniProt Q01130 (Q01130 whole entry, looked up): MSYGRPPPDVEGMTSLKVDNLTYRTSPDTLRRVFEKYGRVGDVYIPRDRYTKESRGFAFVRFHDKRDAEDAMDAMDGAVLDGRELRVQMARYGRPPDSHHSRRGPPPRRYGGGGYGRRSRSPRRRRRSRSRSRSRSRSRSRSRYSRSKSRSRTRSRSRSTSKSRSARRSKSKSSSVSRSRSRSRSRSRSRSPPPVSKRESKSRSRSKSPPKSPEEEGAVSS

Row | Target | log2 fold change
1 | SPPL2B (UniProt Q8TCT7) | 0.021 (inactive)
2 | STK4 (UniProt Q13043) | -0.017 (inactive)
3 | SMG1 (UniProt Q96Q15) | 0.012 (inactive)
4 | STK38L (UniProt Q9Y2H1) | -0.005 (inactive)
5 | TGFBRAP1 (UniProt Q8WUH2) | 0.064 (inactive)
6 | SLC9A6 isoform 2 (UniProt Q92581) | -0.024 (inactive)
7 | SLC35A1 (UniProt P78382) | 0.014 (inactive)
8 | TFR2 (UniProt Q9UP52) | 0.009 (inactive)
9 | TERF2IP (UniProt Q9NYB0) | -0.046 (inactive)
10 | SUGP1 (UniProt Q8IWZ8) | 0.039 (inactive)
11 | SURF1 (UniProt Q15526) | 0.021 (inactive)
12 | STARD7 (UniProt Q9NQZ5) | -0.021 (inactive)
13 | STEAP3 isoform 2 (UniProt Q658P3) | 0.053 (inactive)
14 | ST6GAL1 (UniProt P15907) | 0.053 (inactive)
15 | SPIRE1 (UniProt Q08AE8) | 0.16 (inactive)
16 | SLC27A1 (UniProt Q6PCB7) | -0.003 (inactive)
17 | SPG21 (UniProt Q9NZD8) | 0.014 (inactive)
18 | SRP72 (UniProt O76094) | 0.044 (inactive)
19 | SLC38A7 (UniProt Q9NVC3) | 0.009 (inactive)

Row | Target | log2 fold change
20 | SLK isoform 2 (UniProt Q9H2G2) | -0.023 (inactive)
21 | TIPRL (UniProt O75663) | 0.055 (inactive)
22 | STX17 (UniProt P56962) | 0.206 (inactive)
23 | STIM1 (UniProt Q13586) | -0.015 (inactive)
24 | SLC30A10 (UniProt Q6XR72) | 0.033 (inactive)
25 | STK25 (UniProt O00506) | 0.081 (inactive)
26 | SNUPN (UniProt O95149) | -0.091 (inactive)
27 | SLC7A6 (UniProt Q92536) | -0.051 (inactive)
28 | SMAD9 (UniProt O15198) | -0.001 (inactive)
29 | TJP2 isoform 7 (UniProt Q9UDY2) | 0.116 (inactive)
30 | SLC30A7 (UniProt Q8NEW0) | -0.004 (inactive)
31 | STOM (UniProt P27105) | -0.027 (inactive)
32 | STAT5B (UniProt P51692) | 0.027 (inactive)
33 | SPCS2 (UniProt Q15005) | -0.022 (inactive)
34 | SMAP2 (UniProt Q8WU79) | -0.044 (inactive)
35 | TIAL1 isoform 2 (UniProt Q01085) | 0.013 (inactive)
36 | STAT6 (UniProt P42226) | 0.082 (inactive)
37 | SLC6A6 (UniProt P31641) | 0.001 (inactive)
38 | SRSF2 (UniProt Q01130) | -0.003 (inactive)

Compound: C/C(=N\NC(=O)C1=CC(=CC=C1)S(=O)(=O)N2CCOCC2)/C3=C(C=CC(=C3)Cl)O
Test: as above
Procedure, shortened: as §1

Row | Target | log2 fold change
39 | SPPL2B (UniProt Q8TCT7) | -0.112 (inactive)
40 | STK4 (UniProt Q13043) | 0 (inactive)
41 | SMG1 (UniProt Q96Q15) | 0.101 (inactive)
42 | STK38L (UniProt Q9Y2H1) | 0.018 (inactive)
43 | TGFBRAP1 (UniProt Q8WUH2) | 0.217 (inactive)
44 | SLC9A6 isoform 2 (UniProt Q92581) | 0.014 (inactive)
45 | SLC35A1 (UniProt P78382) | -0.126 (inactive)
46 | TFR2 (UniProt Q9UP52) | -0.019 (inactive)
47 | TERF2IP (UniProt Q9NYB0) | 0 (inactive)
48 | SUGP1 (UniProt Q8IWZ8) | 0.093 (inactive)
49 | SURF1 (UniProt Q15526) | -0.036 (inactive)
50 | STARD7 (UniProt Q9NQZ5) | 0.084 (inactive)
51 | STEAP3 isoform 2 (UniProt Q658P3) | 0.038 (inactive)
52 | ST6GAL1 (UniProt P15907) | 0.006 (inactive)
53 | SPIRE1 (UniProt Q08AE8) | -0.264 (inactive)
54 | SLC27A1 (UniProt Q6PCB7) | -0.053 (inactive)
55 | SPG21 (UniProt Q9NZD8) | 0.075 (inactive)
56 | SRP72 (UniProt O76094) | 0.105 (inactive)
57 | SLC38A7 (UniProt Q9NVC3) | -0.003 (inactive)

Row | Target | log2 fold change
58 | SLK isoform 2 (UniProt Q9H2G2) | 0.083 (inactive)
59 | TIPRL (UniProt O75663) | 0.097 (inactive)
60 | STX17 (UniProt P56962) | 0.003 (inactive)
61 | STIM1 (UniProt Q13586) | 0.01 (inactive)
62 | SLC30A10 (UniProt Q6XR72) | 0.068 (inactive)
63 | STK25 (UniProt O00506) | 0.011 (inactive)
64 | SNUPN (UniProt O95149) | 0.032 (inactive)
65 | SLC7A6 (UniProt Q92536) | 0.232 (inactive)
66 | SMAD9 (UniProt O15198) | 0.086 (inactive)
67 | TJP2 isoform 7 (UniProt Q9UDY2) | 0.06 (inactive)
68 | SLC30A7 (UniProt Q8NEW0) | 0.175 (inactive)
69 | STOM (UniProt P27105) | -0.087 (inactive)
70 | STAT5B (UniProt P51692) | -0.148 (inactive)
71 | SPCS2 (UniProt Q15005) | 0.015 (inactive)
72 | SMAP2 (UniProt Q8WU79) | 0.13 (inactive)
73 | TIAL1 isoform 2 (UniProt Q01085) | -0.004 (inactive)
74 | STAT6 (UniProt P42226) | 0.061 (inactive)
75 | SLC6A6 (UniProt P31641) | 0.013 (inactive)
76 | SRSF2 (UniProt Q01130) | -0.034 (inactive)
